40 compounds from the supplement of paper PMC11738630 can be followed below.

Structures are written as SMILES.

The test deals with Salmonella enterica serovar Typhimurium 14028s. The experiment in a line: approximate change in surviving CFU after surface colonization relative to water-only control (log10 CFU/mL change); higher = more surviving bacteria (less inhibition of surface colonization). The note with it: not stated (Biolog proprietary concentration), surface: plastic 96-well plate, 20-24 h at 25 °C.

Take `Nc1ncnc2c1ncn2[C@H]1C[C@H](O)[C@@H](CO)O1` [2-Deoxy Adenosine]: the “approximate change in surviving CFU (log10)” value (from here on “approximate change … (log10)”) (Biolog plate: PM1, Biolog well: E11) stood at 1.37.

For the compound `NCC(=O)N[C@@H](CC(=O)O)C(=O)O` [Glycyl-L-Aspartic Acid], under “Biolog plate: PM1, Biolog well: F1”, the “approximate change … (log10)” value was determined as 0.929.

Regarding `NCC(=O)N[C@@H](CCC(=O)O)C(=O)O` [Glycyl-L-Glutamic Acid], the “approximate change … (log10)” value (Biolog plate: PM1, Biolog well: G1) is 1.22.

As for `O=C(O)CC(CC(=O)O)C(=O)O` [Tricarballylic Acid], where the note is “Biolog plate: PM1, Biolog well: G2”, the “approximate change … (log10)” value came to 1.05.

For the compound `O=C(O)Cc1ccc(O)cc1` [p-Hydroxy Phenyl Acetic Acid], under “Biolog plate: PM1, Biolog well: H2”, the “approximate change … (log10)” value was -2.12.

Consider `OC[C@H]1O[C@@H](O[C@H]2[C@H](O)[C@@H](O)[C@H](O[C@H]3[C@H](O)[C@H](O)[C@H](O[C@@H]4[C@H](O)[C@H](O)[C@H](O)O[C@@H]4CO)O[C@@H]3CO)O[C@@H]2CO)[C@@H](O)[C@@H](O)[C@@H]1O` [Mannan], for which the “approximate change … (log10)” value (Biolog plate: PM2, Biolog well: A11) was found to be 0.837.

Take `OC[C@@H](O)[C@@H](O[C@H]1O[C@H](CO)[C@@H](O)[C@H](O)[C@H]1O)[C@H](O)[C@@H](O)CO` [Maltitol]: the “approximate change … (log10)” value (Biolog plate: PM2, Biolog well: C5) is 1.37.

For the compound `OCc1ccccc1O[C@@H]1O[C@H](CO)[C@@H](O)[C@H](O)[C@H]1O` [Salicin], the “approximate change … (log10)” value (Biolog plate: PM2, Biolog well: D2) was determined as 0.0215.

On to `OC[C@H]1O[C@H](OC[C@H]2O[C@H](OC[C@H]3O[C@H](O[C@]4(CO)O[C@H](CO)[C@@H](O)[C@@H]4O)[C@H](O)[C@@H](O)[C@@H]3O)[C@H](O)[C@@H](O)[C@H]2O)[C@H](O)[C@@H](O)[C@H]1O` [Stachyose], for which the “approximate change … (log10)” value (Biolog plate: PM2, Biolog well: D5) came out at 1.37.

In the case of `CCCCCCCCCC(=O)O` [Capric Acid], where the note is “Biolog plate: PM2, Biolog well: E1”, the “approximate change … (log10)” value was -0.88.

With `O=C(O)c1ccc(O)cc1` [4-Hydroxy Benzoic Acid], the “approximate change … (log10)” value (Biolog plate: PM2, Biolog well: E7) was -0.58.

`C=C(CC(=O)O)C(=O)O` [Itaconic Acid]: the “approximate change … (log10)” value (Biolog plate: PM2, Biolog well: E11) is -3.95.

Take `O=C(CO)[C@@H](O)[C@H](O)[C@@H](O)C(=O)O` [5-Keto-D-Gluconic Acid]: the “approximate change … (log10)” value (Biolog plate: PM2, Biolog well: E12) came to 0.708.

For `COC(=O)[C@@H](C)O` [D-Lactic Acid Methyl Ester], the “approximate change … (log10)” value (Biolog plate: PM2, Biolog well: F1) is -0.15.

With `O=C(O)CC(=O)O` [Malonic Acid], where the note is “Biolog plate: PM2, Biolog well: F2”, the “approximate change … (log10)” value came to 0.0859.

Consider `C/C=C/C=C/C(=O)O` [Sorbic Acid], for which the “approximate change … (log10)” value (Biolog plate: PM2, Biolog well: F9) is -2.68.

For the compound `NCC(O)c1ccc(O)cc1` (racemic) [D,L-Octopamine], the “approximate change … (log10)” value (Biolog plate: PM2, Biolog well: H7) amounted to 0.987.

In the case of `CC(=O)C(C)=O` [2,3-Butanedione], the “approximate change … (log10)” value (Biolog plate: PM2, Biolog well: H11) was -1.61.

On to `O=C(O)CC[C@@H](C(=O)O)N1C(=O)c2ccccc2C1=O` [N-Phthaloyl-L-Glutamic Acid], for which the “approximate change … (log10)” value (Biolog plate: PM3, Biolog well: D2) is -0.343.

Regarding `NO` [Hydroxylamine], the “approximate change … (log10)” value (Biolog plate: PM3, Biolog well: D4) is -0.687.

Consider `NCCCCN=C(N)N` [Agmatine], for which the “approximate change … (log10)” value (Biolog plate: PM3, Biolog well: D12) is -0.193.

As to `NC=O` [Formamide], the “approximate change … (log10)” value (Biolog plate: PM3, Biolog well: E5) is -0.708.

Consider `N[C@@H]1C(O)O[C@H](CO)[C@@H](O)[C@@H]1O` (stereo partly drawn) [D-Mannosamine], for which, for the setting “Biolog plate: PM3, Biolog well: E10”, the “approximate change … (log10)” value is -1.09.

Turning to `Nc1cc[nH]c(=O)n1` [Cytosine], for the setting “Biolog plate: PM3, Biolog well: F5”, the “approximate change … (log10)” value amounted to 1.14.

For the compound `O=C1NC(=O)C(=O)C(=O)N1` [Alloxan], for the setting “Biolog plate: PM3, Biolog well: G4”, the “approximate change … (log10)” value was -3.16.

On to `NCC(=O)N[C@@H](CC(N)=O)C(=O)O`, for which the “approximate change … (log10)” value (Biolog plate: PM3, Biolog well: H8) amounted to 0.107.

Take `NCC(=O)N[C@@H](CCC(N)=O)C(=O)O`: the “approximate change … (log10)” value (Biolog plate: PM3, Biolog well: H9) was found to be 0.129.

Turning to `OC[C@H]1O[C@H](O[C@H]2O[C@H](CO)[C@@H](O)[C@H](O)[C@H]2O)[C@H](O)[C@@H](O)[C@@H]1O` [D-Trehalose], under “Biolog plate: PM1, Biolog well: A10”, the “approximate change … (log10)” value stood at 1.59.

As to `O=C[C@H](O)[C@@H](O)[C@H](O)[C@H](O)COP(=O)(O)O` [D-Glucose-6-Phosphate], the “approximate change … (log10)” value (Biolog plate: PM1, Biolog well: C1) came to 1.22.

As for `OC[C@H]1O[C@H](O[C@H]2[C@H](O)[C@@H](O)[C@H](O)O[C@@H]2CO)[C@H](O)[C@@H](O)[C@@H]1O` [Maltose], the “approximate change … (log10)” value (Biolog plate: PM1, Biolog well: C10) turned out to be 1.57.

`O=C(O)CCC(=O)C(=O)O` [a-Keto-Glutaric Acid]: the “approximate change … (log10)” value (Biolog plate: PM1, Biolog well: D6) came to 1.19.

In the case of `O=P(O)(O)O[C@H]1O[C@H](CO)[C@@H](O)[C@H](O)[C@H]1O` [D-Glucose-1-Phosphate], the “approximate change … (log10)” value (Biolog plate: PM1, Biolog well: E3) is 1.4.

`O=C(O)/C=C/C(=O)O` [Fumaric Acid]: the “approximate change … (log10)” value (Biolog plate: PM1, Biolog well: F5) was determined as 0.88.

On to `CC(=O)CC(=O)O` [Acetoacetic Acid], for which, for the setting “Biolog plate: PM1, Biolog well: G7”, the “approximate change … (log10)” value turned out to be 0.172.

With `COC(=O)C(C)=O` [Methyl Pyruvate], the “approximate change … (log10)” value (Biolog plate: PM1, Biolog well: G10) was determined as 0.0644.

On to `O=C(O)C[C@@H](O)C(=O)O` [D-Malic Acid], for which the “approximate change … (log10)” value (Biolog plate: PM1, Biolog well: G11) was 1.05.

For the compound `OC[C@H]1O[C@@H]2O[C@H]3[C@H](O)[C@@H](O)[C@@H](O[C@H]4[C@H](O)[C@@H](O)[C@@H](O[C@H]5[C@H](O)[C@@H](O)[C@@H](O[C@H]6[C@H](O)[C@@H](O)[C@@H](O[C@H]7[C@H](O)[C@@H](O)[C@@H](O[C@H]8[C@H](O)[C@@H](O)[C@@H](O[C@H]1[C@H](O)[C@H]2O)O[C@@H]8CO)O[C@@H]7CO)O[C@@H]6CO)O[C@@H]5CO)O[C@@H]4CO)O[C@@H]3CO` [b-Cyclodextrin], the “approximate change … (log10)” value (Biolog plate: PM2, Biolog well: A4) is 1.01.

Consider `O=C[C@H](O)[C@@H](O)[C@H](O)[C@H](O)CO[C@@H]1O[C@H](CO)[C@@H](O)[C@H](O)[C@H]1O` [Gentiobiose], for which the “approximate change … (log10)” value (Biolog plate: PM2, Biolog well: C1) was 1.09.

In the case of `O=C(CO)[C@@H](O)[C@H](O)[C@H](O)CO[C@H]1O[C@H](CO)[C@@H](O)[C@H](O)[C@H]1O` [Palatinose], the “approximate change … (log10)” value (Biolog plate: PM2, Biolog well: C12) was determined as 0.751.

As to `O=C(CO)[C@@H](O)[C@@H](O)[C@H](O)CO` [D-Tagatose], the “approximate change … (log10)” value (Biolog plate: PM2, Biolog well: D6) was determined as 0.859.
